The results in this text go back to ChEMBL document CHEMBL3988442, “University of Dundee, Small-Polar-MMV Screening Library” (2021).

Among all 69,000 compounds or so, about 950 (1.4%) showed an effect of 50% or more. The sample as a whole holds a higher share of strong results than the screen did.

This experiment has as its system Mycobacterium tuberculosis. Briefly: Cornell M. t heat shock assay. Further: in the data most compounds retested in dose-response had high values. The format is functional, organism-based. On the set-up: dose or concentration left out as unconfirmed.
Consider `CSc1nc(N)c2c(n1)N=C1COC(O)=C1C2c1cccc(Cl)c1` (stereo unspecified), for which the “Percent Effect” value is on record as 2.564%. With `Cc1ccccc1CN1C[C@@H]2COC[C@]2(CNC(=O)C2CCC2)C1.O=C(O)C(F)(F)F`, the “Percent Effect” value was 17.62%. The same measure for `O=C1C[C@H]2CC[C@@H](CN1)N2C(=O)CCCc1ccc(Cl)cc1`: -2.57%; for `c1cnn(CCNCCCOc2ccc3c(c2)OCO3)c1`: 0.6427%; for `COc1ccc(F)c(CN2CCCC3(CCN(S(C)(=O)=O)C3)C2)c1` (stereo unspecified): -18.53%.

`COc1cccc(-c2cc(NCc3nccn3C)n(C)n2)c1`: the “Percent Effect” value turned out to be 1.129%. Take `COc1cccc(Nc2nc(C3CCNCC3)c3sc(C)c(C)n23)c1.Cl`: the “Percent Effect” value is given as 44.92%. The same measure for `Cn1cc(C[C@H]2[C@H](O)CCN2CC2CCOCC2)cn1.O=C(O)C(F)(F)F`: 6.354%; for `CC(C)CS(=O)(=O)N1C[C@H]2C[C@H](C(=O)N(C)C)[C@@H](C1)O2`: 1.328%; for `O=C(O)C(F)(F)F.O=C1CC[C@]2(CC[C@@H](NC(=O)NCc3cccnc3)CC2)N1`: 2.106%. Take `N#Cc1cccc(CN2Cc3nccn3CC(COCC3CC3)C2)c1.O=C(O)C(F)(F)F` (stereo unspecified): the “Percent Effect” value is -23.01%. Turning to `Cn1cc(N2CCC3(CCN(Cc4nccs4)C3)C2=O)cn1.O=C(O)C(F)(F)F` (stereo unspecified), the “Percent Effect” value is -0.6336%. The same measure for `CCc1cc(N(C)Cc2ccnc(C)c2)n2nc(C)c(C)c2n1`: 28.31%; for `COc1ccc(O[C@H]2COCCN(Cc3c[nH]c4ccccc34)C2)cc1`: 47.94%; for `CNC(=O)CNCc1c[nH]nc1-c1cc2ccccc2o1.Cl`: 4.817%. Take `Cc1ccc([C@]2(O)CC[C@H]3CN(Cc4cccc(F)c4F)C[C@H]32)nc1.O=C(O)CC(O)(CC(=O)O)C(=O)O`: the “Percent Effect” value is on record as 2.948%. Consider `Cc1cc2n(n1)CCN(c1nc(N(C)C)nc3c1CCNC3)C2`, for which the “Percent Effect” value is given as 7.698%.

In the case of `Cl.O=C(NC1CCCC1)c1ccnc(C2CCNCC2)c1`, the “Percent Effect” value is listed as -6.855%. The same measure for `Cc1cnn(CCNCc2ccc(OCc3csc(C)n3)cc2)c1`: 5.493%; for `COC[C@@H]1CCC[C@@]12CN(Cc1ccc(C)s1)CCO2.O=C(O)C(F)(F)F`: -18.91%; for `Cc1cc2nc(C(C)C)cc(NCCc3cccn3C)n2n1`: 51.31%. With `CC(=O)N1CC(=O)N(c2cnn(C)c2)CC12CCN(Cc1cccs1)C2.O=C(O)C(F)(F)F` (stereo unspecified), the “Percent Effect” value is listed as -1.108%. The same measure for `CN(C)S(=O)(=O)NCc1cccnc1Oc1ccccc1F`: 7.179%; for `COc1cccc(CN2CC(O)CN(C(=O)C(C)(C)C)CC2=O)c1OC` (stereo unspecified): 90.93%; for `Cn1ncc2c(NCCn3cccc3)nc(C3CCCC3)nc21`: -24.81%. For the compound `COC[C@]12COC[C@H]1CN(Cc1cc(OC)cc(OC)c1)C2.O=C(O)C(F)(F)F`, the “Percent Effect” value is given as 3.349%. The same measure for `Cc1nc(COc2ccc(CNCCn3cccn3)cc2)cs1`: -21.22%; for `COCC1Cn2nnc(-c3cnn(C)c3)c2CN1Cc1ccsc1.O=C(O)C(F)(F)F` (stereo unspecified): 14.81%; for `CCc1cnc(N)nc1NC(C)c1ccc(C)c(C)c1` (stereo unspecified): 51.29%. For the compound `O=C1N(Cc2ccccc2F)CCCC12CCN(C1CCSCC1)C2` (stereo unspecified), the “Percent Effect” value was 35.05%. The same measure for `O=C(O)C(F)(F)F.O=C(O)C(F)(F)F.c1cncc(N2CCOCC3(CCCN(Cc4cccs4)C3)C2)c1` (stereo unspecified): -22.26%; for `CNC(=O)[C@H]1C[C@@H]2CN(Cc3ccc(C)cc3)C[C@H]1O2.O=C(O)C(F)(F)F`: 33.5%; for `Cc1cc(CN2CC[C@H]3C[C@H](C(=O)N4CCC(C)CC4)O[C@H]3C2)no1.O=C(O)C(F)(F)F`: -0.569%. Take `CN1CCS(=O)(=O)[C@@H]2CCN(C(=O)CC(C)(C)C)CC[C@@H]21.O=C(O)C(F)(F)F`: the “Percent Effect” value was -1.789%. The same measure for `CNC(=O)NC(=O)CN1CCN(CC2CC2)c2ccccc21`: 34.37%; for `O=C(c1ccon1)N1CCc2ncnc(NCc3ccccn3)c2CC1`: 76.86%; for `COC(=O)C(NC(=O)c1ccc(N(C)C)nc1)c1ccccc1` (stereo unspecified): 22%.

As to `CCC1COCCN1C(=O)NCc1nccn1Cc1ccccc1` (stereo unspecified), the “Percent Effect” value is listed as -21.62%. As for `O=C(Cn1cccnc1=O)NC(Cc1ccsc1)c1ccccn1` (stereo unspecified), the “Percent Effect” value is reported as 17.67%. For the compound `Cc1cccc(-c2ccc(C(=O)N3CCN(C(C)C)CC3)c(=O)[nH]2)c1`, the “Percent Effect” value is given as 7.848%. The same measure for `O=C(Cc1ccsc1)N1C[C@@H]2OCCN(CC3CCCO3)[C@@H]2C1.O=C(O)C(F)(F)F` (stereo partly specified): -30.31%; for `CCn1nc(C)c2nc(C)nc(NCCc3ccccc3)c21`: 83.2%. In the case of `CC(C)C(C)NC(=O)c1ncn2c1CN(C)S(=O)(=O)c1ccccc1-2.O=C(O)C(F)(F)F` (stereo unspecified) it was -5.107%; in that of `C1CC(CN2C[C@H]3CC[C@@H]2CN(Cc2noc(C4CCCC4)n2)C3)C1`, 69.475%; in that of `Cl.Cl.O=C(NCc1cncc2c1CCN(CC1CCOC1)C2)c1ccco1` (stereo unspecified), 5.54%. The same measure for `CC(C)Oc1ccc(CN2CCC(Cc3nnc(CO)n3C)CC2)cc1`: -21.53%; for `Clc1ccccc1C1(c2ccnc(-c3ncccn3)n2)CCNCC1`: -0.2715%; for `COC[C@H]1CC[C@@H]2[C@@H](CCN2Cc2ccccn2)O1.O=C(O)C(F)(F)F.O=C(O)C(F)(F)F`: -12.12%.

As for `O=C(O)C(F)(F)F.O=C(O)C(F)(F)F.c1cncc(OC[C@@H]2CC[C@H]3[C@H](CCN3Cc3cccs3)O2)c1`, the “Percent Effect” value is listed as -169%. In the case of `CNC(=O)CN1CCOCC2(CCCN(CCc3ccccc3)C2)C1.O=C(O)C(F)(F)F.O=C(O)C(F)(F)F` (stereo unspecified) it was -11.41%; in that of `CCOC(=O)N1CC(=O)N(CCc2ccccc2)CC(O)C1` (stereo unspecified), 15.03%.

For `CN(C)C(=O)COCC1CN(Cc2ccco2)Cc2ncn(C)c21.O=C(O)C(F)(F)F.O=C(O)C(F)(F)F` (stereo unspecified), the “Percent Effect” value is given as 31.48%. In the case of `Cc1cnn(CCNCc2csc(-c3ccc4c(c3)OCO4)n2)c1` it was 93.68%; in that of `Cc1nc(CO[C@@H]2CN(Cc3nccs3)[C@@H]3COC[C@@H]32)cs1.O=C(O)C(F)(F)F`, -44.36%. In the case of `Cc1nc2[nH]cnc(NCCN3CCOCC3)c-2n1`, the “Percent Effect” value stood at -1.565%.

Regarding `CCc1nc(CN2CCCN(C(=O)c3cn[nH]c3C)CC2)cs1`, the “Percent Effect” value worked out at 14.33%. In the case of `CC(=O)c1c(C)nn(CC(=O)Nc2ccc(Br)cc2)c1C` it was 105.9%.

Take `CC(c1cccs1)N(C)Cc1cnc(-c2ccccn2)nc1` (stereo unspecified): the “Percent Effect” value is reported as 106.1%. The same measure for `CC1c2ncc(CN3CCN(C)CC3)n2CCN1Cc1ccsc1.O=C(O)C(F)(F)F.O=C(O)C(F)(F)F.O=C(O)C(F)(F)F` (stereo unspecified): -30.83%; for `CCc1cn[nH]c1C1CCN(c2cc(C)c3cccc(OC)c3n2)CC1`: 85.21%; for `CCCC1CN(CC(C)C)C(=O)c2cccnc2O1` (stereo unspecified): -5.035%. The same measure for `CCc1nnc2n1CC(CNCc1nc(C)c(C)o1)CC2` (stereo unspecified): -15.23%; for `O=C(Cc1ccc(F)cc1)N1CCn2cc(Cn3cccn3)nc2C1.O=C(O)C(F)(F)F`: 1.862%; for `O=c1[nH]nc(CNCc2ccc(OC34CCCN(CC3)C4)cc2)[nH]1` (stereo unspecified): -6.374%. In the case of `Cc1nc(CN2CCc3ncnc(C)c3CC2)cs1.O=C(O)C(F)(F)F` it was 2.444%.

As to `Cc1nc2c(c(NCc3ccc(-c4ccccn4)s3)n1)CCNCC2`, the “Percent Effect” value was -21.22%. The same measure for `Cn1cc(C2CC(=O)NC23CCN(C(=O)Cc2ccccn2)CC3)cn1.O=C(O)C(F)(F)F` (stereo unspecified): -20.75%; for `CC(C)c1nn(C)c(N(C)C)c1CNC(C)c1ccc2c(c1)OCO2.Cl` (stereo unspecified): 11.17%; for `Cc1ccc(N(CC(=O)N2CCCCC2)C(=O)C2CCCO2)cc1` (stereo unspecified): -0.08324%. In the case of `Cc1cccc(CN2C[C@@H]3COC[C@]3(CNC(=O)C3CC3)C2)c1.O=C(O)C(F)(F)F` it was 2.9%; in that of `O=C(Nc1ccc(F)cc1)C1CSCN1` (stereo unspecified), 55.12%; in that of `O=C(c1ccc(-c2cccc3c2CCNC3)o1)N1CCCCC1`, 37.05%. The same measure for `CN(C)[C@@H]1CCN(C(=O)c2ccsc2)[C@H]1Cc1cccnc1.O=C(O)C(F)(F)F.O=C(O)C(F)(F)F`: -16.81%. In the case of `COc1ccccc1CN1C[C@@H]2COC[C@]2(COCc2ccncc2)C1.O=C(O)C(F)(F)F.O=C(O)C(F)(F)F`, the “Percent Effect” value was determined as -12.91%. The same measure for `COc1cc(CN2CCn3c(CO)nnc3C2)ccc1OC(C)C.O=C(O)CC(O)(CC(=O)O)C(=O)O`: -10.49%; for `CN1CCC(CNC(=O)c2ccc(O)nc2)c2ccccc21` (stereo unspecified): 10.05%. In the case of `CC(C)C(=O)N1CCN(C(=O)c2cscn2)[C@H]2CS(=O)(=O)C[C@H]21` it was 73.31%. The same measure for `CCS(=O)(=O)N1CCOCC2(CCN(c3ccccn3)C2)C1.O=C(O)C(F)(F)F` (stereo unspecified): -24.76%; for `CCc1cc2cc(OC)c(OC)cc2nc1SCCN1CCCCC1.Cl`: -12.6%. Turning to `CCN1c2ccc(-c3cncn3CC(=O)NC(C)(C)C)cc2CC1C.Cl` (stereo unspecified), the “Percent Effect” value is given as 85.85%. The same measure for `CC(C)Nc1nc(N2CCCC2)nc2c1CN(C)CC2`: 4.665%; for `CC(C)c1cc2c(s1)NC(c1ccccn1)NC2=O` (stereo unspecified): 100.6%; for `Cc1ccc2nc(C3CCCN3Cc3nnc(C)s3)[nH]c2c1` (stereo unspecified): -8.638%.

Take `C1CCC(CN2Cc3nnn(CC4CC4)c3C(COCC3CC3)C2)C1.O=C(O)C(F)(F)F` (stereo unspecified): the “Percent Effect” value is 40.48%. The same measure for `CN(C)C(=O)C1(C)CN(Cc2cn(C)c3ccc(F)cc23)CCO1` (stereo unspecified): 64.53%. In the case of `CC(C)NC(=O)Nc1ccc2c(c1)ncn2CC(=O)NCCN(C)C` it was -0.1313%; in that of `O=C(O)C(F)(F)F.c1ccc(CN2Cc3nccn3CC(Cn3cccn3)C2)nc1` (stereo unspecified), 11.05%; in that of `C[C@H]1CN(CC2CCOCC2)C[C@@]12CCN(Cc1cccnc1)C2=O.O=C(O)C(F)(F)F.O=C(O)C(F)(F)F`, 4.288%.

On to `Cc1cnn(CCNCc2csc(-c3ccsc3)n2)c1`, for which the “Percent Effect” value turned out to be 107.8%. In the case of `Cl.Cl.c1ccc(COC[C@@H]2CCC[C@@]23CNCCO3)nc1` it was 33.86%. In the case of `Cc1ccc(N2CC[C@H]3C[C@H](C(=O)NCc4ccco4)O[C@@H]3C2)cc1.O=C(O)C(F)(F)F` it was 4.102%.
